# In the supplement of paper PMC10037445:
# The full ranking holds about 2,900 compounds; the median of “NF-kB SEAP reporter activity, fold change vs agonist alone” is about 0.99, and the highest 2% start at about 2.6. Only a selection was taken, and the highest values are over-represented in it overall.
# How the values were obtained:
# RAW-Dual [1] = experiment: NF-kB SEAP reporter activity, fold change vs agonist alone; higher = enhanced NF-kB activity
# How it was run: (§1)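 Library stock was pin-tooled at 50 nL into 384-well plates of RAW-Dual macrophages (50,000 cells/well, DMEM), followed 1 h later by a PRR agonist, and the cells were kept at 37 °C, 5% CO2. Supernatant collected after 20 hours was read for IRF by QuantiLuc luminescence and for NF-κB by QuantiBlue absorbance at 620 nm. Reporter activity is fold change over agonist-alone wells, and a well counted as cytotoxic when its IncuCyte confluency was below 70% of agonist controls in both mask sets.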
# RAW-Dual [2] = experiment: NF-kB SEAP reporter activity, fold change vs agonist alone; cytotoxicity flag (confluency mask): not cytotoxic; higher = enhanced NF-kB activity
# How it was run: as §1
# RAW-Dual [3] = experiment: NF-kB SEAP reporter activity, fold change vs agonist alone; cytotoxicity flag (confluency mask): cytotoxic (confluency <70% of control); higher = enhanced NF-kB activity
# How it was run: as §1
# [4] = library stock concentration (final ~1000-fold dilution): 10 mM, cytotoxicity flag (confluency mask): not cytotoxic, agonist: Imiquimod (TLR7) […]
# [5] = library stock concentration (final ~1000-fold dilution): 10 mM, cytotoxicity flag (confluency mask): not cytotoxic, agonist: MPLA (TLR4) […]
# [6] = agonist: ODN 1826 (TLR9) 0.5 ug/mL
# [7] = agonist: Pam2CSK4 (TLR2/6) 0.1 ug/mL
# [8] = agonist: Pam3CSK4 (TLR2/1) 0.1 ug/mL
# [9] = library stock concentration (final ~1000-fold dilution): 10 mM, cytotoxicity flag (confluency mask): cytotoxic (confluency <70% of control), agonist: Imiquimod (TLR7) […]
# [10] = library stock concentration (final ~1000-fold dilution): 10 mM, cytotoxicity flag (confluency mask): cytotoxic (confluency <70% of control), agonist: MPLA (TLR4) […]
smiles,measurement,setting,value
COc1cc(N2CCN(C)CC2)ccc1Nc1nccc(-c2cn(C)c3cnccc23)n1,NF-kB SEAP reporter activity,RAW-Dual [1]; [4],0.285
same,NF-kB SEAP reporter activity,RAW-Dual [1]; [5],1.58
Cc1nc(N)sc1-c1ccnc(Nc2ccc(N3CCOCC3)cc2)n1,NF-kB SEAP reporter activity,RAW-Dual [1]; [4],0.996
same,NF-kB SEAP reporter activity,RAW-Dual [1]; [5],1.39
CC(C)(O)CNc1ncc(-c2ccnc(Nc3ccnc(Cl)c3)n2)c(CC2CC2)n1,NF-kB SEAP reporter activity,RAW-Dual [1]; [4],0.784
same,NF-kB SEAP reporter activity,RAW-Dual [1]; [5],2.07
Cc1nc(N)sc1-c1ccnc(Nc2ccc(N3CCOCC3)cc2)n1 (library stock concentration (final ~1000-fold dilution): 10 mM),NF-kB SEAP reporter activity,RAW-Dual [2]; agonist: LPS (TLR4) 0.1 ug/mL,0.713
same,NF-kB SEAP reporter activity,RAW-Dual [2]; [6],0.256
same,NF-kB SEAP reporter activity,RAW-Dual [2]; [7],0.401
same,NF-kB SEAP reporter activity,RAW-Dual [2]; [8],0.522
CCNC1CC(C)S(=O)(=O)c2sc(S(N)(=O)=O)cc21.Cl (stereo not given) (library stock concentration (final ~1000-fold dilution): 10 mM water),NF-kB SEAP reporter activity,RAW-Dual [2]; agonist: LPS (TLR4) 0.1 ug/mL,1.49
same,NF-kB SEAP reporter activity,RAW-Dual [2]; [6],1.13
same,NF-kB SEAP reporter activity,RAW-Dual [2]; [7],1.09
same,NF-kB SEAP reporter activity,RAW-Dual [2]; [8],0.997
CCNC1CC(C)S(=O)(=O)c2sc(S(N)(=O)=O)cc21.Cl (stereo not given),NF-kB SEAP reporter activity,"RAW-Dual [1]; library stock concentration (final ~1000-fold dilution): 10 mM water, cytotoxicity flag (confluency mask): not cytotoxic, agonist: Imiquimod (TLR7) […]",0.908
same,NF-kB SEAP reporter activity,"RAW-Dual [1]; library stock concentration (final ~1000-fold dilution): 10 mM water, cytotoxicity flag (confluency mask): not cytotoxic, agonist: MPLA (TLR4) […]",0.982
CCc1ccc(OCc2ccccc2C(=O)Nc2ccc3nc(C)cc(N)c3c2)cc1.Cl,NF-kB SEAP reporter activity,RAW-Dual [1]; [9],0.265
same,NF-kB SEAP reporter activity,RAW-Dual [1]; [10],0.216
CCc1ccc(OCc2ccccc2C(=O)Nc2ccc3nc(C)cc(N)c3c2)cc1.Cl (library stock concentration (final ~1000-fold dilution): 10 mM),NF-kB SEAP reporter activity,RAW-Dual [3]; agonist: LPS (TLR4) 0.1 ug/mL,0.212
same,NF-kB SEAP reporter activity,RAW-Dual [3]; [6],0.198
same,NF-kB SEAP reporter activity,RAW-Dual [3]; [7],0.0939
same,NF-kB SEAP reporter activity,RAW-Dual [3]; [8],0.336
CCCN1CCCCC1C(=O)Nc1c(C)cccc1C (stereo not given) (library stock concentration (final ~1000-fold dilution): 10 mM),NF-kB SEAP reporter activity,RAW-Dual [2]; agonist: LPS (TLR4) 0.1 ug/mL,1.03
same,NF-kB SEAP reporter activity,RAW-Dual [2]; [6],1.03
same,NF-kB SEAP reporter activity,RAW-Dual [2]; [7],0.952
same,NF-kB SEAP reporter activity,RAW-Dual [2]; [8],1.06
CCCN1CCCCC1C(=O)Nc1c(C)cccc1C (stereo not given),NF-kB SEAP reporter activity,RAW-Dual [1]; [5],1.09
Cc1ccc(C(=O)N(CCCN)C(c2nc3cc(Cl)ccc3c(=O)n2Cc2ccccc2)C(C)C)cc1 (stereo not given) (library stock concentration (final ~1000-fold dilution): 10 mM),NF-kB SEAP reporter activity,RAW-Dual [3]; agonist: LPS (TLR4) 0.1 ug/mL,0.331
same,NF-kB SEAP reporter activity,RAW-Dual [3]; [6],0.254
same,NF-kB SEAP reporter activity,RAW-Dual [3]; [7],0.0886
same,NF-kB SEAP reporter activity,RAW-Dual [3]; [8],0.27
Cc1ccc(C(=O)N(CCCN)C(c2nc3cc(Cl)ccc3c(=O)n2Cc2ccccc2)C(C)C)cc1 (stereo not given),NF-kB SEAP reporter activity,RAW-Dual [1]; [9],1.41
same,NF-kB SEAP reporter activity,RAW-Dual [1]; [10],0.878
COC1C(=O)C2(C)C(OC)CC3OCC3(OC(C)=O)C2C(OC(=O)c2ccccc2)C2(O)CC(OC(=O)C(O)C(NC(=O)OC(C)(C)C)c3ccccc3)C(C)=C1C2(C)C (stereo not given) (library stock concentration (final ~1000-fold dilution): 10 mM),NF-kB SEAP reporter activity,RAW-Dual [2]; agonist: LPS (TLR4) 0.1 ug/mL,1.71
same,NF-kB SEAP reporter activity,RAW-Dual [2]; [6],1.2
same,NF-kB SEAP reporter activity,RAW-Dual [2]; [7],1.01
same,NF-kB SEAP reporter activity,RAW-Dual [2]; [8],0.912
COC1C(=O)C2(C)C(OC)CC3OCC3(OC(C)=O)C2C(OC(=O)c2ccccc2)C2(O)CC(OC(=O)C(O)C(NC(=O)OC(C)(C)C)c3ccccc3)C(C)=C1C2(C)C (stereo not given),NF-kB SEAP reporter activity,RAW-Dual [1]; [4],1.57
same,NF-kB SEAP reporter activity,RAW-Dual [1]; [5],1.25
Cc1cccc(Nc2nc(-c3ccncc3)cs2)c1 (library stock concentration (final ~1000-fold dilution): 10 mM),NF-kB SEAP reporter activity,RAW-Dual [2]; agonist: LPS (TLR4) 0.1 ug/mL,2.85
same,NF-kB SEAP reporter activity,RAW-Dual [2]; [6],1.3
same,NF-kB SEAP reporter activity,RAW-Dual [2]; [7],0.662
same,NF-kB SEAP reporter activity,RAW-Dual [2]; [8],1
Oc1ccc(Nc2nc(-c3ccc(Cl)cc3)cs2)cc1 (library stock concentration (final ~1000-fold dilution): 10 mM),NF-kB SEAP reporter activity,RAW-Dual [2]; agonist: LPS (TLR4) 0.1 ug/mL,0.311
same,NF-kB SEAP reporter activity,RAW-Dual [2]; [6],0.27
same,NF-kB SEAP reporter activity,RAW-Dual [2]; [7],0.227
same,NF-kB SEAP reporter activity,RAW-Dual [2]; [8],0.157
Oc1ccc(Nc2nc(-c3ccc(Cl)cc3)cs2)cc1,NF-kB SEAP reporter activity,RAW-Dual [1]; [4],0.665
same,NF-kB SEAP reporter activity,RAW-Dual [1]; [5],0.836
O=C(NCc1cccc(O)c1)Nc1nc(-c2ccncc2)cs1 (library stock concentration (final ~1000-fold dilution): 10 mM),NF-kB SEAP reporter activity,RAW-Dual [2]; agonist: LPS (TLR4) 0.1 ug/mL,1.01
same,NF-kB SEAP reporter activity,RAW-Dual [2]; [6],1.21
same,NF-kB SEAP reporter activity,RAW-Dual [2]; [7],1.24
same,NF-kB SEAP reporter activity,RAW-Dual [2]; [8],1.88
O=C(NCc1cccc(O)c1)Nc1nc(-c2ccncc2)cs1,NF-kB SEAP reporter activity,RAW-Dual [1]; [4],1.3
same,NF-kB SEAP reporter activity,RAW-Dual [1]; [5],1.45
Cc1cccc(Nc2nc(-c3ccncc3)cs2)c1,NF-kB SEAP reporter activity,RAW-Dual [1]; [4],1.89
same,NF-kB SEAP reporter activity,RAW-Dual [1]; [5],2.08
CCCOc1ccc(S(=O)(=O)NCCC2CCCN2C)cc1-c1nc(=O)c2c([nH]1)c(CCC)nn2C (stereo not given) (library stock concentration (final ~1000-fold dilution): 10 mM),NF-kB SEAP reporter activity,RAW-Dual [2]; agonist: LPS (TLR4) 0.1 ug/mL,1.02
same,NF-kB SEAP reporter activity,RAW-Dual [2]; [6],0.517
same,NF-kB SEAP reporter activity,RAW-Dual [2]; [7],0.99
same,NF-kB SEAP reporter activity,RAW-Dual [2]; [8],1.14
CCCOc1ccc(S(=O)(=O)NCCC2CCCN2C)cc1-c1nc(=O)c2c([nH]1)c(CCC)nn2C (stereo not given),NF-kB SEAP reporter activity,RAW-Dual [1]; [4],1.42
same,NF-kB SEAP reporter activity,RAW-Dual [1]; [5],1.28
COc1cc(F)c(F)c(Nc2ccc(I)cc2F)c1NS(=O)(=O)C1(CC(O)CO)CC1 (stereo not given),NF-kB SEAP reporter activity,RAW-Dual [1]; [4],0.885
same,NF-kB SEAP reporter activity,RAW-Dual [1]; [5],0.968
COc1cc(F)c(F)c(Nc2ccc(I)cc2F)c1NS(=O)(=O)C1(CC(O)CO)CC1 (stereo not given) (library stock concentration (final ~1000-fold dilution): 10 mM),NF-kB SEAP reporter activity,RAW-Dual [2]; agonist: LPS (TLR4) 0.1 ug/mL,1.01
same,NF-kB SEAP reporter activity,RAW-Dual [2]; [6],0.915
same,NF-kB SEAP reporter activity,RAW-Dual [2]; [7],0.342
same,NF-kB SEAP reporter activity,RAW-Dual [2]; [8],0.427
Cl.Cl.Fc1ccc(C(c2ccc(F)cc2)N2CCN(C/C=C/c3ccccc3)CC2)cc1 (library stock concentration (final ~1000-fold dilution): 10 mM),NF-kB SEAP reporter activity,RAW-Dual [2]; agonist: LPS (TLR4) 0.1 ug/mL,2.45
same,NF-kB SEAP reporter activity,RAW-Dual [2]; [6],1.44
same,NF-kB SEAP reporter activity,RAW-Dual [2]; [7],0.829
same,NF-kB SEAP reporter activity,RAW-Dual [2]; [8],1.09
Cl.Cl.Fc1ccc(C(c2ccc(F)cc2)N2CCN(C/C=C/c3ccccc3)CC2)cc1,NF-kB SEAP reporter activity,RAW-Dual [1]; [4],1.99
same,NF-kB SEAP reporter activity,RAW-Dual [1]; [5],1.65
